# Values joined by “and” are separate entries in the source; they are usually repeats but may differ in a detail not shown here. Identical values can stand only once. Records with an inconclusive call do not appear. Some structures have more than one record in an assay (separate samples or runs), and their calls can disagree. Active and inactive are the calls of the source. How the source made its calls: active means hit-call score of the fitted dose curve at least 0.9, where 1 is the maximum; inconclusive means response in the unintended direction; inactive means score below 0.9.
# Test: TOX21_p53_BLA_p2_viability: Viability Assessment in the Tox21 HCT-116 p53 Agonism Beta-lactamase Assay, Phase 2 (AID 2283591);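 further: compound exposure lasted 16 h at 37 °C; actives lower the ATP signal meaning cytotoxicity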
# Source text: TOX21_p53_BLA_p2 is a cell-based, single-readout assay that uses HCT116, a human intestinal cell line, […] in a 1536-well plate.TOX21_p53_BLA_p2_viability is an assay readout measuring cellular ATP content and detected with CellTiter-Glo Luciferase-coupled ATP quantitation.TOX21_p53_BLA_p2_viability used a type of viability reporter where loss-of-signal activity can be used to understand changes in the cell viability. Furthermore, this assay endpoint can be referred to as a secondary readout, because this assay has produced multiple assay endpoints where this one serves a viability function. To generalize the intended target to other relatable targets, this assay endpoint is annotated to the cell cycle intended target family, where the subfamily is cytotoxicity.
# Thawing Method: Place 14 mL of pre-warmed thaw medium into a 15 mL of conical tub. Remove the vial of cells to be thawed from liquid nitrogen and thaw rapidly by placing at 37C in a water bath with gentle agitation for 1-2 minutes. Decontaminate the vial by wiping with 70% ethanol before opening in a biological safety cabinet. Transfer the vial contents drop-wise into 14 mL of thaw medium in a sterile 15-mL conical tub. Centrifuge cells at 900 rpm for 4 minutes and resuspend in thaw medium. Transfer contents to the T75 tissue culture flask containing Thaw Medium and place flask in a humidified 37C/5% CO2 incubator. Switch to growth medium at first passage.Propagation Method: Aspirate medium, rinse once in DPBS, add 0.25% Trypsin/EDTA and swirl to coat the cell evenly. Add an equal volume of Growth Medium to inactivate Trypsin after 2-3 minutes incubation at 37C. Centrifuge cells at 900 rpm for 4 minutes and resuspend in growth medium. Cell should be passage or fed at least twice a week.Assay Protocol: Harvest cells from culture in growth medium and resuspend in assay medium. 2.2 Dispense 4000 cells/5 uL/well into 1536-well black/clear bottom plates using a Multidrop dispenser. After the cells were incubated at 37C for 5 hours, 23 nL of compounds dissolved in DMSO were transferred to the assay plate by a PinTool resulting in a 217-fold dilution. Incubate the plates for 16 hours at 37C, 5% CO2. Add 1 uL of 6X LiveBLAzer FRET B/G (CCF4-AM) Substrate Mixture to each well using a BioRAPTR dispenser and incubate the plates at room temperature for 2 hours. Measure fluorescence intensity at 460 and 530 nm emission and 405 nm excitation by an Envision detector. Data is expressed as the ratio of 460nm/530nm emissions. Add 4 uL of Cell-titer Glo to each well using BioRAPTR and incubate the plates at room temperature for […]. For cell viability readout that measures cytotoxicity, 4 ul/well of CellTiter-Glo reagent was added into the assay plates using a Flying Reagent Dispenser. After 30 min incubation at room temperature, the luminescence intensity in the plates was measured using a ViewLux plate reader.
Structure (SMILES),outcome,AC50
O=C1NC2NC(=O)NC2N1 (stereo not given),inactive,–
CCCC[P+](CCCC)(CCCC)CCCC,inactive,–
CSCCC=O,inactive,–
Cc1c(C2(c3cc(Br)c(O)c(Br)c3C)OS(=O)(=O)c3ccccc32)cc(Br)c(O)c1Br,inactive,–
CCOc1ccccc1O,inactive,–
Cc1ccc(N)c(S(=O)(=O)O)c1,inactive,–
O=C(O)c1ccc(O)cc1,inactive,–
C=C1CC[C@H](O)C/C1=C/C=C1\CCC[C@]2(C)[C@@H]([C@H](C)/C=C/[C@H](C)C(C)C)CC[C@@H]12,inactive,71.1 µM (active)
CC1CC(O)CC(C)(C)C1 (stereo not given),inactive,–
C1CCCCC1,inactive,–
Cc1ccc(-c2ccccc2)cc1,inactive,–
CCc1cc(C(C)(C)C)c(O)c(C(C)(C)C)c1,inactive,–
CCCCCCCC(=O)OCC(O)CO (stereo not given),inactive,–
CCCCCCCCCCCCCC(=O)OCC(O)CO (stereo not given),inactive,–
C1CCOC1,inactive,–
COc1ccc(CCN2CCC(Nc3nc4ccccc4n3Cc3ccc(F)cc3)CC2)cc1,–,15.2 µM (active) and 38.9 µM (active)
CCCC1O[C@@H]2C[C@H]3[C@@H]4CCC5=CC(=O)C=C[C@]5(C)[C@H]4[C@@H](O)C[C@]3(C)[C@]2(C(=O)CO)O1 (stereo not given in full),inactive,–
[Cl][Au]([Cl])[Cl],–,45.6 µM (active)
COC(C)(C)CC(C)=O,inactive,–

Structure (SMILES),outcome,AC50
CC(C)(C)c1ccc(C(=O)O)cc1,inactive,–
C=C(C)C(=O)OCCOCCOCCOC(=O)C(=C)C,inactive,–
COC(=O)C=C(C)CCC=C(C)C,inactive,–
NC(=S)NNC(N)=S,inactive,–
CCC(Cl)C(Cl)C(Cl)CC(Cl)C(Cl)C(C)Cl (stereo not given),inactive,–
CCCCC1(COC(=O)CCC(=O)O)C(=O)N(c2ccccc2)N(c2ccccc2)C1=O,inactive,–
C=COCCOCCOC=C,inactive,–
Brc1ccc(Br)c(Br)c1,inactive,–
OCCc1ccccc1,inactive,–
OCc1ccc(Cl)cc1Cl,inactive,–
C#CC(C)(O)CC(C)C (stereo not given),inactive,–
CC1(C)O[C@@H]2C[C@H]3[C@@H]4CCC5=CC(=O)C=C[C@]5(C)[C@@]4(F)[C@@H](O)C[C@]3(C)[C@]2(C(=O)CO)O1,inactive,–
CC1C2CC(CC2C2CCCC(O)C2)C1(C)C (stereo not given),inactive,–
COC(=O)c1ccc(OC)cc1,inactive,–
Oc1c(Cl)cc(Cl)c(Cl)c1Cc1c(O)c(Cl)cc(Cl)c1Cl,inactive,9.14 µM (active) and 38.7 µM (active)
Cc1ncc([N+](=O)[O-])n1CCO,inactive,–
C[C@H](CCC(=O)NCC(=O)O)[C@H]1CC[C@H]2[C@@H]3[C@H](O)C[C@@H]4C[C@H](O)CC[C@]4(C)[C@H]3C[C@H](O)[C@]12C,inactive,–
COCCOC(=O)c1ccccc1C(=O)OCCOC,inactive,–
CCCC(=O)OC(C)(C)Cc1ccccc1,inactive,–

# Source: PubChem BioAssay (EPA / NIEHS)
